TGFb SMAD3 inh: qHTS for Inhibitors of TGF-b; AID 588855, 2011; HepG2 CAGA-GFP TGF-b/SMAD3 reporter, GFP fluorescence, 18 h; TGF-beta stimulated, 500 pg/mL final; Potency, µM (titrated, usually from 46.1 µM), for inactives: at the highest dose activity, negative = inhibition, hits mostly inhibitors; 1.2% of 410,000 active; note: potency is the fitted concentration of half-maximal effect; % is set by controls: 0 for no effect and ±100 for the full control effect; nearly all actives have a fitted effect of over 65% in size
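HEPG2 CAGA-GFP, 1000 cells/well; 2 h settle, 37 C; cpd via pin tool; TGF-b 500 pg/mL final; 18 h, 37 C; GFP imaging ex488/em500-530; %Activity normalised to -TGF-b and +DMSO controls; CRC fit, curve class.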
HepG2 viability: qHTS for Inhibitors of TGF-b: Cytotox Counterscreen; HepG2 CAGA-GFP viability, ATP luminescence, 18 h; Potency, µM (highest dose often 46.1 µM), inactives show top-dose activity change, negative = cytotoxicity, most hits filed as cytotoxic; 0.76% of 410,000 active; note: potency is the fitted concentration of half-maximal effect
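HepG2 CAGA-GFP cells (1000/well, DMEM with 1% FBS) received compound, then TGF-beta at 500 pg/mL final, and were incubated 18 hours at 37 degrees C. Viability was read by CellTiter-Glo luminescence. Media-only wells were set as complete cell-killing and DMSO as no toxicity.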
TDP1 block: qHTS Assay for Inhibitors of Tyrosyl-DNA Phosphodiesterase (TDP1); Tyrosyl-DNA phosphodiesterase 1 (Homo sapiens), Q9NUW8; AID 485290, 2010; Potency, µM (titrated, usually from 130 µM), without a hit: at the highest dose activity change, negative = inhibition, hits mostly inhibitors; 0.28% of 350,000 active; recombinant TDP1, AlphaScreen DNA substrate cleavage; note: potency is the fitted concentration of half-maximal effect; % is set by controls: 0 for no effect and ±100 for the full control effect; nearly all actives have a fitted effect of over 40% in size
Target sequence (Q9NUW8 whole entry, looked up): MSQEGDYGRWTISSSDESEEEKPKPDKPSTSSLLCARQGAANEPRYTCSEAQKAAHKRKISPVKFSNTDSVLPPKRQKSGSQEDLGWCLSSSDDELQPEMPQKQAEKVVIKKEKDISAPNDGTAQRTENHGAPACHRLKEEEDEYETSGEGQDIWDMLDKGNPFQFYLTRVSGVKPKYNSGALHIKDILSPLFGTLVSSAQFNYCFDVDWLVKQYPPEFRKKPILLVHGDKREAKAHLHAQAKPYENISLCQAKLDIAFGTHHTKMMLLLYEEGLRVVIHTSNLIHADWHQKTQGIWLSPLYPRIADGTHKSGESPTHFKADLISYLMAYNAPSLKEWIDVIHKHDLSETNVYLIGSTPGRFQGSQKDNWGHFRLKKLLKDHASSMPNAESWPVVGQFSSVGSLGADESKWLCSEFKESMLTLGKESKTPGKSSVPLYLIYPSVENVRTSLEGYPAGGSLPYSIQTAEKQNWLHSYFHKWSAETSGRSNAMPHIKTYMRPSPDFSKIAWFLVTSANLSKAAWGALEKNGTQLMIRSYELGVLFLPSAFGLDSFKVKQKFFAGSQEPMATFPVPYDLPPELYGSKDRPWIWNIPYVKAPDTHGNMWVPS
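Tdp1 1 nM final; 15 min RT w/ cpd; substrate 15 nM, 5 min; beads 10 ug/ml, 10 min; AlphaScreen read. Neg ctrl: no enzyme.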
IL-1B inflam inh: qHTS for Inhibitors of Inflammasome Signaling: IL-1-beta AlphaLISA Primary Screen. 4.7% of 360,000 active. activity change, % at 57.5 µM. THP-1 LPS/ATP IL-1B secretion, AlphaLISA, 16 h; active compounds read low; in the data active = activity change below about -50%; inconclusive = mostly about -30% to -49%; note: % is set by controls: 0 for no effect and ±100 for the full control effect
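THP-1 cells pretreated 1 hr with compounds (up to 57.5 uM final), then stimulated with LPS (250 ng/mL final) plus ATP (1.25 mM final); secreted IL-1B measured by AlphaLISA after 16 hr, decreased signal indicating inhibition.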
TDP1 cell CPT: qHTS for Inhibitors of human tyrosyl-DNA phosphodiesterase 1 (TDP1): qHTS in cells in presence of CPT. chicken DT40 Tdp1-/-;hTDP1 cells + 20 nM CPT, ATP luminescence, 48 h. Potency, µM (titrated, usually from 46.2 µM), inactives show at the top dose activity change, negative = growth inhibition, most hits filed as inhibitors. 12% of 420,000 active; note: potency is the fitted concentration of half-maximal effect; % is set by controls: 0 for no effect and ±100 for the full control effect; nearly all actives have a fitted effect of over 55% in size
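Cell growth measured by CellTiter-Glo luminescence after a minimum 48 h, 37 C compound exposure with 20 nM CPT in Tdp1-knockout DT40 cells stably expressing hTDP1, seeded 400/well; qHTS titration format.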
TDP1 cell noCPT: qHTS for Inhibitors of human tyrosyl-DNA phosphodiesterase 1 (TDP1): qHTS in cells in absence of CPT. DT40 Tdp1-/- hTDP1 cells, no CPT, ATP luminescence, 48 h. Potency, µM (highest dose often 46.2 µM), without a hit: at the top dose activity change, negative = growth inhibition, most hits filed as inhibitors. 15% of 420,000 active; note: potency is the fitted concentration of half-maximal effect; % is set by controls: 0 for no effect and ±100 for the full control effect; nearly all actives have a fitted effect of over 55% in size
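Chicken DT40 Tdp1-/- cells complemented with human TDP1, screened without camptothecin (DMSO vehicle only), 400 cells/well. Compounds pin-transferred, cells incubated at 37 °C for at least 48 hr. Growth read as ATP-dependent luminescence (CellTiter-Glo, 30 min at RT).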
Starred values were filed as active, the others as inactive; i = inactive; ? = inconclusive; . = no result given; [ ] = another dose, or the depositor's remark. This is a sample that favours compounds with a hit; in the whole collection about 19% have one here. Unless noted, calls come from the whole dose curve; as a rule, active = well fitted curve in the direction sought with a large enough effect; inconclusive = small, poorly fitted or top-dose-only effect, or another doubt; inactive = no such curve, though single readings can be large; an effect the other way counts as inactive or inconclusive.

SMILES | TGFb SMAD3 inh | HepG2 viability | TDP1 block | IL-1B inflam inh | TDP1 cell CPT | TDP1 cell noCPT
COc1ccnc(NCc2cccc(C(F)(F)F)c2)c1C#N | ? | 2.1% | 4.9% | -9.1 | 12.4% | -5.1%
CC(NC(=O)c1ccc(Cl)cc1)c1nnc(SCC(=O)NC2=NCCS2)n1C (centres undefined) | 2.6% | -11.5% | . | -8.7 | 4.6% | -5.5%
Cc1ccc(S(=O)(=O)N(C)C)cc1NC(=S)Nc1cccc2ccccc12 | -17.8% | -3.8% | 13.7% | 28.5 | ? | ?
C1=C\CCC2(OCCO2)C2(CC/1)OCCO2 | -17.6% | -33.2% | . | -1.6 | 11.5% | -3.3%
Cn1c2ccccc2c(=O)c2ccc(C#CC3(N)CCCCC3)cc21 | ? | -58.1% | . | -85.6* | -96.0% | 13µM*
COc1ccc(C2(c3ccc(OC)cc3)NC(=O)N(CC(=O)Nc3ccc(OC(F)F)cc3)C2=O)cc1 | ? | -20.6% | 6.2% | i | ? | 18.4µM*
CC(=O)c1ccc(N2CCN(C(=O)c3cc(-c4ccncc4)nc4ccc(Br)cc34)CC2)cc1 | 1.6% | -1.7% | 5.1% | i | 20.6µM* | 20.6µM*
CC[C@H](C)[C@H]1CNC(=S)N1CC1CCN(CCCC2CCCC2)CC1 | -2.2% | -19.8% | . | -28.5 | ? | ?
C#CCn1cc[n+](CC(=O)N(C)C)c1 | -12.0% | 11.1% | 2.4% | -13.5 | -12.3% | -8.2%
CCOc1ccc(C(c2c(O)cc(C)n(Cc3ccco3)c2=O)N2CCCCC2)cc1 (centres undefined) | 14.1% | -0.7% | 8.1% | . | 6.3% | 1.1%
COc1ccc(N(C)C(=O)c2oc(=O)c3ccccc3c2-c2ccc(C)cc2)c(OC)c1 | ? | -14.8% | 6.0% | 0.3 | 20.6µM* | 16.4µM*
Cc1cccc(CNC(=O)CCCn2c(=O)c3cccn3c3ccc(F)cc32)c1 | -17.8% | 4.3% | 0.0% | . | ? | 23.1µM*
COc1ccc(NS(=O)(=O)c2ccc(OCC(=O)N3CCOCC3)cc2)cc1Cl | -12.1% | -15.3% | 1.9% | 13.6 | ? | ?
Cc1oc(-c2cccc(Cl)c2)nc1CN1CCCC(C(=O)N2CCN(c3ccc(F)cc3)CC2)C1 (centres undefined) | ? | -31.7% | 10.4% | . | 7.31µM* | 9.2µM*
Cc1ccccc1CSc1nc2ccccc2c(=O)n1C | -21.2% | -26.7% | -16.2% | 1.5 | ? | 25.9µM*
Fc1ccc(-c2cc(-c3nc(-c4cccc(Cl)c4)no3)[nH]n2)cc1 | 23.7% | -2.2% | 5.3% | . | ? | ?
c1ccc2c(CCNc3ncnc4nc[nH]c34)c[nH]c2c1 | -17.1% | 25.4% | 2.6% | 72.8 | 6.51µM* | 11.6µM*
Cc1ccc2c(c1)Cc1c(nc(-c3ccc(F)cc3)nc1SCC(=O)N1CCCCC1)O2 | -2.2% | -16.2% | 1.3% | . | 6.1% | -4.6%
Cc1cc(NC(c2ccc(Cl)cc2)c2ccc3cccnc3c2O)no1 (centres undefined) | ? | -10.2% | 12.7% | 89.0 | 4.11µM* | 4.61µM*
CCc1nonc1NC(=O)c1oc2ccc(F)cc2c1C | 7.5% | 12.9% | 1.3% | -4.5 | 1.4% | -15.4%
COc1ccc(CC2(CO)CCN(Cc3cnc(-c4ccccc4C)nc3)CC2)cc1 | ? | -22.6% | 4.8% | 4.3 | ? | 13µM*
NC(=O)CN1C(=O)NC(c2ccccc2)(c2ccccc2)C1=O | -2.4% | -4.8% | 44.7µM* | -13.4 | -7.9% | -19.0%
COc1cc2c(cc1NC(=O)c1ccncc1)oc1ccccc12 | 33.5% | -28.6% | 7.0% | -17.3 | ? | 20.6µM*
CC(=O)OCC1OC(c2cc(C)cc(C)c2)C=CC1OC(C)=O (centres undefined) | . | . | 1.6%[21 µM] | . | . | .
COc1cc(Cl)c(C)cc1N1C(=O)[C@@H]2C[C@H]1CN2Cc1ccccn1 | . | . | . | . | -3.3% | -17.2%
SMILES | TGFb SMAD3 inh | HepG2 viability | TDP1 block | IL-1B inflam inh | TDP1 cell CPT | TDP1 cell noCPT
CCOc1ccccc1C(=O)NC1CC2CCCC(C1)N2Cc1nnnn1Cc1ccco1 (centres undefined) | -13.6% | -24.9% | 5.0% | ? | ? | 16.4µM*
O=C(CN1CCN(Cc2ccccc2)CC1)Nc1ccc(Cl)cc1 | 4.1% | -5.6% | . | -0.8 | 10.5% | -13.5%
COc1ccc(C2CC(=O)c3c(O)cc(O)cc3O2)c(CC=C(C)C)c1OC (centres undefined) | ? | -80.4% | . | 10.4 | 23.1µM* | ?
Cc1oc(-c2cccc(Cl)c2)nc1CN1CCC(C(=O)N2CCN(c3ccccc3F)CC2)CC1 | ? | -36.4% | . | -56.2* | 18.4µM* | 18.4µM*
Cc1ccc(S(=O)(=O)Nc2cccc(-c3ccc(N4CCCC4)nn3)c2)c(C)c1 | ? | -5.0% | 7.7% | . | -24.5% | ?
COc1ccccc1N1CCN(C2CCCN(C(=O)c3cc(C(C)C)on3)C2)CC1 (centres undefined) | -13.2% | -24.9% | . | 5.5 | ? | ?
O=C(NC1CCCC1)c1cc2c(ccc3ccccc32)o1 | ? | -2.9% | 1.1% | -7.7 | ? | 20.6µM*
COc1cc(C(F)(F)F)nc(-c2ccccn2)n1 | -3.0% | 14.6% | 3.5% | 9.4 | 18.0% | -21.6%
CC(=O)N1CCC(=NNC(=O)c2cccs2)CC1 | 2.5% | 3.3% | -5.3% | -5.5 | 0.2% | -5.4%
